From publication PMC7862700, “An all-to-all approach to the identification of sequence-specific readers for epigenetic DNA modifications on cytosine”

Columns and labels:
Assay in all cases: DAPPL (digital affinity profiling via proximity ligation, sequencing); 10 mM Tris-HCl pH 7.5, 50 mM NaCl, 1 mM DTT, 4% glycerol, room temperature, 30 min; GST-TFs on glutathione beads, 16-mer random dsDNA library, 0.1% formaldehyde crosslink after washing; high values mean tight binding
[1] = target: T1, FEV (Homo sapiens, UniProt Q99581 1-238); conditions: protein: recombinant; tags: N-terminal GST; dsDNA, one strand shown
T1 sequence: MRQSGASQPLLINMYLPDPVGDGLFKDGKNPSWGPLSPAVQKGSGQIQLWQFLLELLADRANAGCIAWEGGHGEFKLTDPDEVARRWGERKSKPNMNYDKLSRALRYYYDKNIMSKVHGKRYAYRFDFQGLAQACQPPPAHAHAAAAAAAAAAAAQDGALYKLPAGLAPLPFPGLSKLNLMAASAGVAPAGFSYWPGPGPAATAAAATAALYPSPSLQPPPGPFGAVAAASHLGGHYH
In short: (§1)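 Human transcription factors carrying a GST fusion were produced in yeast, bound to glutathione beads, tagged with DNA barcodes and pooled together with a tag-only sample. Each pool was held with 200 nmole of a random double-stranded 16-mer DNA library in Tris/NaCl/DTT/glycerol buffer for 30 min at room temperature, then washed, crosslinked in 0.1% formaldehyde, proximity-ligated with BsaI/T4 ligase (1 h, 37 °C), PCR-amplified and sequenced on an Illumina NextSeq500. Binding signal is the read frequency of each hexamer for a given factor divided by its frequency in the tag-only sample.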

[2] = target: ETV5 (Homo sapiens, UniProt P41161 1-510); conditions: protein: recombinant; tags: N-terminal GST; dsDNA, one strand shown
Sequence of ETV5 (P41161 whole entry): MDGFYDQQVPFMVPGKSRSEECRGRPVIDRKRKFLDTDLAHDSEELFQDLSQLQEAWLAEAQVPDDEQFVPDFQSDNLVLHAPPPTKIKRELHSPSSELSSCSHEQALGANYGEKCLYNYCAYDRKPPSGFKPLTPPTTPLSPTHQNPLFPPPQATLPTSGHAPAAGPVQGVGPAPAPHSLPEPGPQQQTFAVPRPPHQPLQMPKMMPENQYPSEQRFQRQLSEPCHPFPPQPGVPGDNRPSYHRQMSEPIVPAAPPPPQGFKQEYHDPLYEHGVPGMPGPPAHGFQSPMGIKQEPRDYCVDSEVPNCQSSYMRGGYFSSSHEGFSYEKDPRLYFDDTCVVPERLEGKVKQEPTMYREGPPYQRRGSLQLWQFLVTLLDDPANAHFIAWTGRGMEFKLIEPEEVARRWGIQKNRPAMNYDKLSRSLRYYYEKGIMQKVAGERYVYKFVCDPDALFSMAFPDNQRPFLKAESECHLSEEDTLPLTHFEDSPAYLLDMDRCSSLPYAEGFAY
In short: as §1

[3] = target: HSF1 (Homo sapiens, UniProt Q00613 1-529); conditions: protein: recombinant; tags: N-terminal GST; chain copies: 3; dsDNA, one strand shown
Sequence of HSF1 (Q00613 whole entry): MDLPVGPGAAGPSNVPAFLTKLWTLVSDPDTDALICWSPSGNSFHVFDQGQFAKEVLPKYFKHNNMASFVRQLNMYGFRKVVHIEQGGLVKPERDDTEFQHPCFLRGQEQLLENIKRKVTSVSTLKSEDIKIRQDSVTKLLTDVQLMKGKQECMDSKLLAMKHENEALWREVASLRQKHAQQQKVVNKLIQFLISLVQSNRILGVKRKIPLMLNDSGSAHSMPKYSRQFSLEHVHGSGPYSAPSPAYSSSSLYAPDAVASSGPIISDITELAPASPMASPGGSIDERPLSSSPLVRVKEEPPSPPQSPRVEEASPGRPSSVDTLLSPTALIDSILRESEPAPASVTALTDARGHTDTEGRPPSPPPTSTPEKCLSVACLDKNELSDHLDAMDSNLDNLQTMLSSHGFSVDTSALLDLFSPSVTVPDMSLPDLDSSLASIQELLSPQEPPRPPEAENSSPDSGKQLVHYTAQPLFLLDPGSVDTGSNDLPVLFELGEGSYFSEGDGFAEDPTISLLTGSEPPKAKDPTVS
In short: as §1

[4] = target: T2, SPIC (Homo sapiens, UniProt Q8N5J4 1-248); conditions: protein: recombinant; tags: N-terminal GST; dsDNA, one strand shown
T2 sequence: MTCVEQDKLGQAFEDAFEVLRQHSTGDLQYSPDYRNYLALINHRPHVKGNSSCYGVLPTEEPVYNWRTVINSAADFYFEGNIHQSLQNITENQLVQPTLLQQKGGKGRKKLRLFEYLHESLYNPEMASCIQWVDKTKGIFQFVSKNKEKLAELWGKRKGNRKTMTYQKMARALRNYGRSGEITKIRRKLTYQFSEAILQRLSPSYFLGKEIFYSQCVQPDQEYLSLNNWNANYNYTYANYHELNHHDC
In short: as §1

[5] = target: ELF4 (Homo sapiens, UniProt Q99607 1-663); conditions: protein: recombinant; tags: N-terminal GST; dsDNA, one strand shown
Sequence of ELF4 (Q99607 whole entry): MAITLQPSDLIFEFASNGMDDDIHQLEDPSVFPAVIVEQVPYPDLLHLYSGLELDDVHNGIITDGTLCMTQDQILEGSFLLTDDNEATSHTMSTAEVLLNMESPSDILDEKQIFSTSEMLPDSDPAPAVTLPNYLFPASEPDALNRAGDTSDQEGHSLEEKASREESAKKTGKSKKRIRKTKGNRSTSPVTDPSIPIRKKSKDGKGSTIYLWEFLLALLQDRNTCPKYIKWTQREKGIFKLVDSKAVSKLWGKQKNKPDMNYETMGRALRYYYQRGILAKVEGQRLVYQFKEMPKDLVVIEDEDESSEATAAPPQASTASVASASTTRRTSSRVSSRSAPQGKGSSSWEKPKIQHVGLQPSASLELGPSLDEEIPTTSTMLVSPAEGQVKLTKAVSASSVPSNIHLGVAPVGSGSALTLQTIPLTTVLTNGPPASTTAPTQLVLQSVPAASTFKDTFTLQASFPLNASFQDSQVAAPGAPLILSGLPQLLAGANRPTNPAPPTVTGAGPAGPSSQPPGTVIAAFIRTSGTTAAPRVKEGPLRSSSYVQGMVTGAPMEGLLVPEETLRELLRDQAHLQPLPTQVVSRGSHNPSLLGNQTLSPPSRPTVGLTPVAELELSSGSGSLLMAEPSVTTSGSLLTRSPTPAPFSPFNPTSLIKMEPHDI
In short: as §1

[6] = target: T3, ELK4 (Homo sapiens, UniProt P28324-2 1-405); conditions: protein: recombinant; tags: N-terminal GST; dsDNA, one strand shown
T3 sequence: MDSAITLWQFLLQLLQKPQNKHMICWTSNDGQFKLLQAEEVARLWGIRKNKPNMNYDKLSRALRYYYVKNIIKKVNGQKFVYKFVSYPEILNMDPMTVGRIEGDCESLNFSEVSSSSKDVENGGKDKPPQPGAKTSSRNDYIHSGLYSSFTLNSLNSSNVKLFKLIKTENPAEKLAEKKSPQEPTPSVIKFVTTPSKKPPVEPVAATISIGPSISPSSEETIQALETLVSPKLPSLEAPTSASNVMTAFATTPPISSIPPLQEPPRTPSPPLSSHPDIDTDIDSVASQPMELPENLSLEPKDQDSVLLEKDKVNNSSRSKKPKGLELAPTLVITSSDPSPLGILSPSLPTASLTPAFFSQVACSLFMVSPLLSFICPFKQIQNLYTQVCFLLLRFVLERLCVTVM
In short: as §1

[7] = target: T4, ETV2 (Homo sapiens, UniProt O00321 1-342); conditions: protein: recombinant; tags: N-terminal GST; dsDNA, one strand shown
T4 sequence: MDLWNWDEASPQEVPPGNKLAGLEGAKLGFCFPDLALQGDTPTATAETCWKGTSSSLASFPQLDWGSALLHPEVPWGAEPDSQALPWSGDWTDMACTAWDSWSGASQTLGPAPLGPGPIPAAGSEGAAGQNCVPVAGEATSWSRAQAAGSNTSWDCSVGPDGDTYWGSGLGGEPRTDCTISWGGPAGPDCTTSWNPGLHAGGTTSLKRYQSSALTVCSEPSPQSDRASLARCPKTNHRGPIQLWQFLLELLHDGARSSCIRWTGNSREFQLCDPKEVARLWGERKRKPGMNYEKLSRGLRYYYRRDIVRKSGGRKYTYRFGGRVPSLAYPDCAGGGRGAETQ
In short: as §1

[8] = target: CRX (Homo sapiens, UniProt O43186 1-299); conditions: protein: recombinant; tags: N-terminal GST; dsDNA, one strand shown
Sequence of CRX (O43186 whole entry): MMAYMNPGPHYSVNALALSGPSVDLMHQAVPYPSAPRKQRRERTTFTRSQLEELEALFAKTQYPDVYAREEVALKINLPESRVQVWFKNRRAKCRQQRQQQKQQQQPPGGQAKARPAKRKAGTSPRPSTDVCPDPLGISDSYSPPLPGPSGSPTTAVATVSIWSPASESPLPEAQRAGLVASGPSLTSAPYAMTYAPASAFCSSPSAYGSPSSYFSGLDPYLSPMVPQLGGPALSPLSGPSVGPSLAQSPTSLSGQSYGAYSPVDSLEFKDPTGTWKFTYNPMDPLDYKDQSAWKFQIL
In short: as §1

[9] = target: ETV1 (Homo sapiens, UniProt P50549 1-477); conditions: protein: recombinant; tags: N-terminal GST; dsDNA, one strand shown
Sequence of ETV1 (P50549 whole entry): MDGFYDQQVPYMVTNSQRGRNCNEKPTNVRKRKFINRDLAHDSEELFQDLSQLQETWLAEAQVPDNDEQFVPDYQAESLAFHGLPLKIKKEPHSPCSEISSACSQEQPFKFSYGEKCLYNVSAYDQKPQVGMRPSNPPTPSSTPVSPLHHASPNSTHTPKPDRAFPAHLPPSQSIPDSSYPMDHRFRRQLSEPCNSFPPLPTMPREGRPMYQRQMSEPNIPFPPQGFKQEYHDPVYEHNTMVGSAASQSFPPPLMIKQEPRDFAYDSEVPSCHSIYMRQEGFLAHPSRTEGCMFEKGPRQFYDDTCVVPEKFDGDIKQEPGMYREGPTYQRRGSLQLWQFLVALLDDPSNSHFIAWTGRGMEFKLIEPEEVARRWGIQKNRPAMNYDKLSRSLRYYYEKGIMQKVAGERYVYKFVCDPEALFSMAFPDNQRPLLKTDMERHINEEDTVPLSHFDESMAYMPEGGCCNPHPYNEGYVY
In short: as §1

For CTCAGA, the binding signal [1] was 1.03 fold enrichment (6-mer frequency, TF over GST control), the binding signal [2] was 1.14 fold enrichment (6-mer frequency, TF over GST control) and the binding signal [3] was 1.17 fold enrichment (6-mer frequency, TF over GST control). For the same sequence, the binding signal [4] was 1.16 fold enrichment (6-mer frequency, TF over GST control), the binding signal [5] was 1.14 fold enrichment (6-mer frequency, TF over GST control) and the binding signal [6] was 1.01 fold enrichment (6-mer frequency, TF over GST control). The binding signal [7] was 1.18 fold enrichment (6-mer frequency, TF over GST control), the binding signal [8] was 1.27 fold enrichment (6-mer frequency, TF over GST control) and the binding signal [9] was 1.1 fold enrichment (6-mer frequency, TF over GST control).
